Laboratory results: publication PMC12136788
Changes are numbered by the printed parent chain. The full ranking holds about 5,800 sequences; the median of “enrichment r” is about 0.54, and the highest 2% start at about 16. The full list was thinned out, with the highest values kept by preference.

B1: chr2:216672374:216672548:-|3pUTR|ENSG00000115461|msi1|FALSE|unique (ssRNA)
RNA: GGGAGUUCUACAGUCCGACGAUCUUUUUCUUUUUUUUUUUGAAGACAGCAAUAACCACAGUACAUAUUACUGUAGUUCUCUAUAGUUUUACAUACAUUCAUACCAUAACUCUGUUCUCUCCUCUUUUUUGUUUUCAACUUUAACAACAGAGGAUUGAGCAUCA
B2: chr5:113594843:113594944:+|3pUTR|ENSG00000047188|msi1|FALSE|bound_elsewhere (ssRNA)
RNA: GGGAGUUCUACAGUCCGACGAUCCAACAUAAAAUCUUGAGAACCUUCUACUUUCUCUGGGAAAGCAUUAUAUAGUGGUGCAUUAGUUUAGAAAGUCAGCUAUGAUUUUGCCUAUAGUUCUAGUUAUUAGCUUUGGGGUUUUCUCAACAGAGGAUUGAGCAUCA
B3: chr10:16593140:16593241:-|3pUTR|ENSG00000148484|unk|FALSE|unique (ssRNA)
RNA: GGGAGUUCUACAGUCCGACGAUCUUAUUUUUCUUUUCACUCUCUUUCUAAUGCUUCCCACCUUACCUUUUAGAUUCUUUUGCUAGGUGGGAGAUUGUUAUAAGGUCUUUAAACCAUUUCCAUUUGUUUCUUUAACAUUACCAACAACAGAGGAUUGAGCAUCA
B4: chr10:117282838:117282939:-|3pUTR|ENSG00000165650|unk|FALSE|bound_elsewhere (ssRNA)
RNA: GGGAGUUCUACAGUCCGACGAUCCCCCUUGUGUUAUUUUUCUUCCUCUUGGUUUUUGAAUUAGUGUUAAAUAGAAUACUGUCUAGAUUCUUAAAAUAUUUUCAUUUCCAUCAUGGUUAUAACAAAUUUGCUGCAUGCCCAAACCAACAGAGGAUUGAGCAUCA
B5: ENSG00000079335:stop:overlap|stop_codon|ENSG00000079335|stop_codon|NA|stop_codon (ssRNA)
RNA: GGGAGUUCUACAGUCCGACGAUCUUGGUGGAAAUCUUUCAAAAACACAAAACAUGGAACGAUUUGGAGAGGUAAGUUUUCCCUAGGAGAUUCUAUCUUCUUAAAACUGAUGUUCUGCAUUUGUUUCUCAGUUGGACCUAUAUACAACAGAGGAUUGAGCAUCA
B6: chr9:34635388:34635489:-|3pUTR|ENSG00000147955|msi1|FALSE|unique (ssRNA)
RNA: GGGAGUUCUACAGUCCGACGAUCGGGAUAUCCAUGCUUAUGUAUCCAAACACAGAGACCCAUGGGAACAAAUGAGACACAUAUAGAUACUGAGACCUGUGUGUACAGUAGGACCAUGCACUCACACCCAUCUGGAGAGGGAGCCAACAGAGGAUUGAGCAUCA
B7: chr12:54350855:54350965:+|3pUTR|ENSG00000111481|msi1|FALSE|unique (ssRNA)
RNA: GGGAGUUCUACAGUCCGACGAUCUUGCCCUGACAUUUUUGUAAAUUCUGUGCCCUUUGCUGUAGCUACACUUCAGAUUAAAGUAGGAGAAAGAAUGUGCUGAGUGUUUUCCUCCCUUUGCCUCUACCUGGCCCUCAUCCCAACCAACAGAGGAUUGAGCAUCA
B8: chr9:86945015:86945116:-|3pUTR|ENSG00000180447|msi1|FALSE|unique (ssRNA)
RNA: GGGAGUUCUACAGUCCGACGAUCUUGGUUUUGGAUAAGUUUGAGCCCUUGACCUUAAUUUCAUUGCUACCACUCUGAUCUCUUAGCACAUUUCUUAGGAUUAAGGGUCCAAAAAUGCUGAUCUAAGGGGUUGCCAUGGUGUUGCAACAGAGGAUUGAGCAUCA
B9: chr5:172042892:172042993:-|3pUTR|ENSG00000072786|msi1|total|mutant (ssRNA)
RNA: GGGAGUUCUACAGUCCGACGAUCGAUUCUCCCGCUUCAACCUUGAGCCGCUGGGACGACAGAUACAUGCUACUGCACCCAGCCCGGUUAAGGUUCUGUAUACUCUGUCUUUCUAAAGCAAUUCCCUGGAAAUUUUCUCAACAUCAACAGAGGAUUGAGCAUCA
B10: chr9:69711526:69711627:-|3pUTR|ENSG00000188647|unk|FALSE|unique (ssRNA)
RNA: GGGAGUUCUACAGUCCGACGAUCGAACUGCUGUAGUCUUCUGCAAUCAGUCUCUGUAUUGGUAUAUCCAGUACUAUCGGGUUUAGGUUCUUUUUAUUUUUCCUUAAAUCUUACUUGUUUCUAGCGUCUUAAGAGUGGUAAUGGCAACAGAGGAUUGAGCAUCA
B11: chr22:49888080:49888186:+|3pUTR|ENSG00000100426|unk|FALSE|unique (ssRNA)
RNA: GGGAGUUCUACAGUCCGACGAUCUGGCUUAUUAACAGGGAAGAAGCUUGUUAUAUUCCAGUUGUAAGAAUAGCCUUAGUGUUUAGAUUUUUUUAUGAUAGGGAAGAUGCGGCCAUCACUGGGAUAUUUUCAAAUCCCAAGGACCAACAGAGGAUUGAGCAUCA
B12: chr19:35555165:35555334:-|CDS|ENSG00000105675|control|control|control (ssRNA)
RNA: GGGAGUUCUACAGUCCGACGAUCGGCCGUCACGGGGGAUGGUGUGAAUGACUCCCCAGCUCUGAAGAAGGCAGACAUCGGAGUAGCCAUGGGCAUCGCUGGCUCAGAUGCUGCCAAAAAUGCAGCUGACAUGAUCCUGCUGGACAACAGAGGAUUGAGCAUCA
B13: chr7:39987650:39987751:+|CDS|ENSG00000065883|unk|total|mutant (ssRNA)
RNA: GGGAGUUCUACAGUCCGACGAUCUCCCGGCAUUCAAGAUCUCGCCGCAGGCACAGAUUGUCCCGAUCCAGAAGUCGUCAUUCCCGUAUUUCUCCCCGCACACUAACUCUGAAGAGCCGCCUGGCAGCUGAAUUGAACAAGAAUCAACAGAGGAUUGAGCAUCA
B14: chr1:6224442:6224573:-|3pUTR|ENSG00000116237|msi1_unk|FALSE|overlapping (ssRNA)
RNA: GGGAGUUCUACAGUCCGACGAUCCUAUACAAUUUUAAAAAUACUUCCUCAUAGGAUGCUUUGGCCCUUCAUCUAUUUAAUCAUAGCUACAUACCUAUUUUUUAUAAGUAGCAGUACACAUUCAAAGGGGUAUUCCUAGCUCAACAACAGAGGAUUGAGCAUCA
B15: chr19:9526975:9527076:-|3pUTR|ENSG00000130818|unk|total|mutant (ssRNA)
RNA: GGGAGUUCUACAGUCCGACGAUCCCUCUCAGACCUUCCAUCAUUACUAUAUUUCACUUUUAUGCCUAUAAACACACACAAAUCCGCAUAUGUAAUCUAAUACAUUGCCGCUAUUUUUCAGAAGUUAUCAGAUCAAUUAAGUAUCAACAGAGGAUUGAGCAUCA
B16: chr2:165880514:165880799:-|CDS|ENSG00000123607|control|control|control (ssRNA)
RNA: GGGAGUUCUACAGUCCGACGAUCGAUGGCAUGGAAAUAUAGCAAUCGGACAAAUCCGGCAGUAGGUGAGUUUGGCAAUCACCUAGAUUUUUCACAGAAAAAUUAUGUUGUAUUUAUUAAUUUUCAUUUAAAUGCAUUUGAUUUCAACAGAGGAUUGAGCAUCA
B17: chr11:69653362:69653473:+|3pUTR|ENSG00000110092|msi1_unk|FALSE|overlapping (ssRNA)
RNA: GGGAGUUCUACAGUCCGACGAUCACUGCCAUGUACUAGUUUUAGUUUUCUCUUAGAACAUUGUAUUACAGAUGCCUUUUUUGUAGUUUUUUUUUUUUUUAUGUGAUCAAUUUUGACUUAAUGUGAUUACUGCUCUAUUCCAAACAACAGAGGAUUGAGCAUCA
B18: chr7:158734047:158734148:-|3pUTR|ENSG00000117868|msi1_unk|FALSE|overlapping (ssRNA)
RNA: GGGAGUUCUACAGUCCGACGAUCCUACCCGGAACACACCCUCUCACAGACGUACCAAUGUUAUUUUUAUAAUUUCAUGGAUUUAGUUAUACAUACCUUAAUAGUUUUAUAAAAUUGUUGACAUUUCAGGCAAAUUUGGCCAAUCAACAGAGGAUUGAGCAUCA
B19: chr21:25881503:25881610:-|3pUTR|ENSG00000142192|msi1_unk|FALSE|overlapping (ssRNA)
RNA: GGGAGUUCUACAGUCCGACGAUCACAAACCCGUUUUAUGAUUUACUCAUUAUCGCCUUUUGACAGCUGUGCUGUAACACAAGUAGAUGCCUGAACUUGAAUUAAUCCACACAUCAGUAAUGUAUUCUAUCUCUCUUUACAUUUCAACAGAGGAUUGAGCAUCA
B20: chr1:6224442:6224573:-|3pUTR|ENSG00000116237|msi1_unk|total|mutant (ssRNA)
RNA: B14 RNA with U51C, A52C, U83C, A84C, U108C, A109C, U136C, A137C
B21: chr11:69653362:69653473:+|3pUTR|ENSG00000110092|msi1_unk|total|mutant (ssRNA)
RNA: B17 RNA with U36C, A37C, U42C, A43C, U53C, A54C, U83C, A84C
B22: chr7:158734047:158734148:-|3pUTR|ENSG00000117868|msi1_unk|total|mutant (ssRNA)
RNA: B18 RNA with U83C, A84C, U101C, A102C
B23: chrX:129805617:129805718:-|3pUTR|ENSG00000188706|msi1|total|mutant (ssRNA)
RNA: GGGAGUUCUACAGUCCGACGAUCUCUUUUCCCAUCCGAUAUAUGUAAGCCGUUGCCGCCGAGAUAAUAAUUGACAUUUCUCGCCGACUACCCAGAAACUUUUUUAAUACCUGUGCCAUUCUCAAUAAGAAUUUAUGAGAUGCCCAACAGAGGAUUGAGCAUCA
B24: chr12:68839811:68839877:+|CDS_3pUTR|ENSG00000135679|msi1_unk|FALSE|overlapping (ssRNA)
RNA: GGGAGUUCUACAGUCCGACGAUCAUAAGCCCUGCCCAGUAUGUAGACAACCAAUUCAAAUGAUUGUGCUAACUUAUUUCCCCUAGUUGACCUGUCUAUAAGAGAAUUAUAUAUUUCUAACUAUAUAACCCUAGGAAUUUAGACCAACAGAGGAUUGAGCAUCA
B25: chrX:129805617:129805718:-|3pUTR|ENSG00000188706|msi1|FALSE|unique (ssRNA)
RNA: B23 RNA with C35U, C36A, C49U, C50A, C55U, C56A, C58U, C59A, C83U, C84A

These binders were tested against MSI1 full-length (mouse, UniProt Q61474 1-362) (assay: nsRBNS (natural sequence RNA bind-n-seq); RBNS binding buffer (assumed for nsRBNS): 25 mM Tris pH 7.5, 150 mM KCl, 3 mM MgCl2, 0.01% Triton X-100, 500 ug/ml BSA, 20 U/ml SUPERase-In, 4 C; UNK is unkempt and MSI1 is Musashi-1; names of the RNAs are library labels; protein concentration not given here; high values mean tight binding).
Sequence of MSI1 full-length (Q61474 whole entry): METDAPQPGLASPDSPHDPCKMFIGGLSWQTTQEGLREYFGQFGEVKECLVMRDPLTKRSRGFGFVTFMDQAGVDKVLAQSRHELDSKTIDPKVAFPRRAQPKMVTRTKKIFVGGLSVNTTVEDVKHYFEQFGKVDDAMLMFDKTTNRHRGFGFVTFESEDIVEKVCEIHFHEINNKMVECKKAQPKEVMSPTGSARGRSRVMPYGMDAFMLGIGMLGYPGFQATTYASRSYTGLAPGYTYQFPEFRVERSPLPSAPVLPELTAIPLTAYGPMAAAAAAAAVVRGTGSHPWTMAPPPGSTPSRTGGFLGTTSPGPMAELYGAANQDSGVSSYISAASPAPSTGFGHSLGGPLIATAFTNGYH

Binder | binding signal [enrichment R]
B1 | 21.2
B2 | 31.3
B3 | 10.5
B4 | 3.9
B5 | 4.56
B6 | 0.728
B7 | 0.649
B8 | 0.273
B9 | 0.391
B10 | 3.44
B11 | 11.3
B12 | 0.465
B13 | 0.458
B14 | 7.66
B15 | 9.57
B16 | 0.379
B17 | 32.9
B18 | 20.8
B19 | 0.949
B20 | 18.3
B21 | 1.65
B22 | 0.582
B23 | 0.608
B24 | 3.21
B25 | 71.9
